Source: PubChem (University of Kansas High Throughput Screening Laboratory)
Hits are enriched below; roughly 3.6% of the tested compounds scored in any of these assays.
mHTT CaM bind = mutant huntingtin-calmodulin interaction inhibitors – biochemical, AlphaScreen, primary screen; P42858; AID 1671202, 2021; inhibition, % at 15 µM; AlphaScreen His-mHTT/GST-CaM binding, luminescence; 3.6% of 190,000 active;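 note: 0% = both proteins with DMSO and 100% = one protein alone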
Pf apPOL block = Pf-apPOL inhibitors, biochemical, fluorescence; inhibition, % at 10 µM; AID 1794808, 2022; Plasmodium falciparum apicoplast DNA polymerase (apPOL); 0.25% of 210,000 active; Recombinant Pf-apPOL, molecular beacon fluorescence, 1.5 h
Active calls of the source: *. Cut-off read from the data, not from the text of the source: active = inhibition above about 50%; inactive = the rest.

What do the screens show for `O=c1[nH]c2c(s1)C(c1cccnc1)C1C3CCC(C3)C1S2` (stereo not drawn)?
mHTT CaM bind: -2; Pf apPOL block: -4

Results for O=C(c1ccc(-c2cccs2)nc1)N1CCCC1 ?
mHTT CaM bind: 2; Pf apPOL block: -5

What do the screens show for `Oc1ccc(Cl)c2c1NC(c1ccc(Cl)cc1)C1CC=CC21` (stereo not drawn)?
mHTT CaM bind: 100*; Pf apPOL block: -3

What do the screens show for `Cc1ccc2nc(C(=O)NC(C)c3ccc(F)cc3)cn2c1` (stereo not drawn)?
mHTT CaM bind: 4; Pf apPOL block: -9

How did Cc1ncc(CO)c2cc(C(=O)Nc3ccccc3F)c(=Nc3ccc(Cl)c(Cl)c3)oc12 do in these assays?
mHTT CaM bind: 3; Pf apPOL block: -4

Results for CCOc1ccccc1CN1CCc2nc(Nc3ccc(OC)cc3OC)ncc2C1 ?
mHTT CaM bind: 55*; Pf apPOL block: -6

What do the screens show for `CN(C)c1ncncc1N1CCC(C(=O)NCc2ccc(C(F)(F)F)cc2)CC1`?
mHTT CaM bind: 33; Pf apPOL block: 0

How did Cc1ccnc(N2CCCC(C(=O)N3CCN(c4cccc(C(F)(F)F)c4)CC3)C2)n1 (stereo not drawn) do in these assays?
mHTT CaM bind: 78*; Pf apPOL block: 2

Results for CC(C)OCCCNC(=O)C1CCCN(c2cnn(C)c(=O)c2)C1 (stereo not drawn) ?
mHTT CaM bind: -1; Pf apPOL block: 2

How did O=C(NC=Nc1cc([N+](=O)[O-])c(-c2ccncc2)n1-c1ccccc1)c1cccc(O)c1 do in these assays?
mHTT CaM bind: 64*; Pf apPOL block: 4

Results for CCNC(=O)c1ccc(C)nc1C1CCN(C(=O)C2CC2)CC1 ?
mHTT CaM bind: -8; Pf apPOL block: 0

How did O=C(O)c1nnn(-c2cccc(F)c2)c1-c1ccncc1 do in these assays?
mHTT CaM bind: -2; Pf apPOL block: -1

Results for Cc1cccc(NC(=O)COc2cc(C)nc(N3CCCCC3)n2)c1 ?
mHTT CaM bind: -2; Pf apPOL block: -1

What do the screens show for `CN(C)c1ccc(NC(=O)CCC2CCCCC2)cc1`?
mHTT CaM bind: 63*; Pf apPOL block: -2

Results for Oc1c(Cl)cc(Cl)cc1CNc1cccc(F)c1 ?
mHTT CaM bind: 96*; Pf apPOL block: -2

How did CCc1ccc(NC(=O)CNS(=O)(=O)c2ccc(Br)s2)cc1 do in these assays?
mHTT CaM bind: -1; Pf apPOL block: 7

What do the screens show for `COc1ccc(-n2nc(C(=O)NCC(=O)NCC3CCCO3)c3ccccc3c2=O)cc1OC` (stereo not drawn)?
mHTT CaM bind: -2; Pf apPOL block: -5

How did O=C(CN1CCc2ccccc2C1C(=O)N1CCCC1)N1CCC(Cc2ccccc2)CC1 (stereo not drawn) do in these assays?
mHTT CaM bind: 68*; Pf apPOL block: -9

Results for Cc1noc(C)c1C1CCCN1C(=O)c1cccc(C#N)c1 (stereo not drawn) ?
mHTT CaM bind: -7; Pf apPOL block: 4

What do the screens show for `CC1=C(C(=O)NCCCN(CC(C)C)CC(C)C)C2(CCCCC2)OC1=O`?
mHTT CaM bind: -11; Pf apPOL block: 1

What do the screens show for `CN1C(=O)c2ccccc2Oc2ccc(C(=O)NCc3cccs3)cc21`?
mHTT CaM bind: 6; Pf apPOL block: -12

What do the screens show for `O=c1[nH]c2ccccc2nc1CN1CCN(c2cccc(Cl)c2)CC1`?
mHTT CaM bind: -9; Pf apPOL block: 1

What do the screens show for `CC1CCN(Cc2nc(C(=O)NC3CCCCC3)co2)CC1`?
mHTT CaM bind: -3; Pf apPOL block: -2

Results for COc1ccc(OC)c(NC(=O)C2c3ccccc3C(=O)N3CCc4ccccc4C23)c1 (stereo not drawn) ?
mHTT CaM bind: 16; Pf apPOL block: -7

What do the screens show for `Cc1cc(-c2ccc(/C=C/[N+](=O)[O-])o2)c([N+](=O)[O-])cc1C`?
mHTT CaM bind: 65*; Pf apPOL block: 3

Results for COc1cc(OC)c2ccc(=O)oc2c1C(CC(=O)N1CCN(c2ccccc2)CC1)c1ccc2c(c1)OCO2 (stereo not drawn) ?
mHTT CaM bind: 70*; Pf apPOL block: -4

Results for O=C(O)c1nn2c(C(F)(F)F)cc(-c3ccccc3)nc2c1Br ?
mHTT CaM bind: 38; Pf apPOL block: -7

Results for CC(=O)N1N=C(c2c(-c3ccccc3)c3cc(Cl)ccc3[nH]c2=O)CC1c1ccccc1F (stereo not drawn) ?
mHTT CaM bind: 18; Pf apPOL block: -2

What do the screens show for `O=C(NCCN1CCCCCC1)C1CCCN(c2nc3ccccc3o2)C1` (stereo not drawn)?
mHTT CaM bind: 11; Pf apPOL block: -5

What do the screens show for `O=C1C=CC(=O)C(c2cccc(C(F)(F)F)c2)=C1`?
mHTT CaM bind: 74*; Pf apPOL block: -2

How did COc1cccc(Nc2nc(-c3ccc(OC)c(F)c3)cs2)c1 do in these assays?
mHTT CaM bind: 64*; Pf apPOL block: -7

What do the screens show for `Clc1c2c(nc3ccccc13)CCCC2`?
mHTT CaM bind: -1

Results for O=C1Nc2ccc(Cl)cc2/C1=C/c1ccc(Cl)cc1 ?
mHTT CaM bind: 35; Pf apPOL block: 1

Results for O=C(NCc1cccc(Cl)c1)c1ccc(N2CCNC(c3ccccc3)C2)nc1 (stereo not drawn) ?
mHTT CaM bind: 12; Pf apPOL block: -3

How did COc1cccc(NC(=O)c2cccc(N3CCNC(c4ccccc4)C3)n2)c1 (stereo not drawn) do in these assays?
mHTT CaM bind: 16; Pf apPOL block: -6

How did CCCC(=O)N1CCCC(c2ccnc(-c3cccc(F)c3)n2)C1 (stereo not drawn) do in these assays?
mHTT CaM bind: 2; Pf apPOL block: -2

Results for COc1ccc(C2C=C(c3cccc(Br)c3)Nc3ncnn32)cc1 (stereo not drawn) ?
mHTT CaM bind: 59*; Pf apPOL block: -10

Results for Cc1ccc(NC(=O)c2ccc(SCCN3CCCCC3)nc2)cc1F ?
mHTT CaM bind: 2; Pf apPOL block: -5

What do the screens show for `Clc1ccc(-n2nnc(C=CC=Cc3ccccc3)n2)cc1`?
Pf apPOL block: 3

How did CCCCN(C)S(=O)(=O)c1ccc(C(=O)Nc2nc(-c3ccccn3)cs2)cc1 do in these assays?
mHTT CaM bind: 86*; Pf apPOL block: 2

What do the screens show for `N#CC(=CN1CCc2ccccc21)C(=O)c1cccc(C(F)(F)F)c1`?
Pf apPOL block: -4

Results for Cc1ccc(-c2nc(C(=O)Nc3ccc(Cl)cc3)cs2)n1C ?
mHTT CaM bind: -7; Pf apPOL block: -5

Results for Cc1[nH]n(-c2cccc(Cl)c2)c(=O)c1C=C1C=NN=C1c1ccccc1 ?
mHTT CaM bind: 15; Pf apPOL block: -10

How did CC(C)(C)N=C1Nc2ccccc2NC12CCCN(C(=O)NCc1ccco1)C2 (stereo not drawn) do in these assays?
mHTT CaM bind: 30; Pf apPOL block: 4

What do the screens show for `NC(=Nc1nc2ccccc2o1)NC(=O)c1cc([N+](=O)[O-])ccc1Cl`?
mHTT CaM bind: 3; Pf apPOL block: -5

What do the screens show for `COCCn1cc2c3c(cccc31)CN(C(=O)c1ccccc1F)CC2`?
mHTT CaM bind: 37; Pf apPOL block: -4

Results for COc1ccc(OC)c(S(=O)(=O)n2nnc3cc(Cl)ccc32)c1 ?
mHTT CaM bind: 100*; Pf apPOL block: -10

Results for COc1ccc(CN2CCc3nc(N4CCN(c5ccc(F)cc5)CC4)ncc3C2)cc1 ?
mHTT CaM bind: 0; Pf apPOL block: -3
